# Data taken from ChEMBL document CHEMBL3988442, “University of Dundee, Small-Polar-MMV Screening Library” (2021).
# The whole screen tested about 66,000 compounds, of which about 960 (1.5%) showed an effect of 50% or more. Shown is part of a subset that was picked to be rich in strong results.
# Test system: Trypanosoma brucei
# Test: Trypanosoma brucei 72 hour study
# Type: functional, organism-based
# Design: scale not given: in the data most compounds retested in dose-response had high values
structure (smiles),measurement,setting,value
COc1cc(C(=O)NCCc2ccccc2OC)on1,Percent Effect,"30.3 µM, […]",101.4%
Cc1occc1C(=O)N1CCC2(CCN(Cc3ccccn3)C2=O)C1.O=C(O)C(F)(F)F (stereo not given),Percent Effect,"30 µM, 30.03 µM",-18.48%
Cc1cc(C)nc(N2CCN(Cc3nccn3C)CC2)n1.O=CO,Percent Effect,"30.3 µM, […]",-2.711%
Cc1noc(C)c1CN1C[C@@H](OCc2ccccn2)[C@H]2OCCC[C@H]21.O=C(O)C(F)(F)F.O=C(O)C(F)(F)F,Percent Effect,"30 µM, 30.03 µM",-32.5%
O=C(O)C(F)(F)F.O=c1ccc2c([nH]1)CCC(NCc1ccc3c(c1)OCO3)C2 (stereo not given),Percent Effect,"30.3 µM, […]",-24.67%
CC(C)CCN1C2(CCN(C(=O)CN(C)C)C2)c2ccccc2S1(=O)=O.O=C(O)C(F)(F)F (stereo not given),Percent Effect,"30.3 µM, […]",-2.24%
COc1ccc2c(c1)OC1(CCN(Cc3ccc(C)cc3)CC1)CC2=O,Percent Effect,"30.3 µM, […]",-15.07%
same,Percent Effect,"10 mM, 10 mM as filed; unlikely as a test dose",-53.52%
COc1ccc2c(c1)OC1(CCN(Cc3cccc(C)c3)CC1)CC2=O,Percent Effect,"30.3 µM, […]",-0.9536%
same,Percent Effect,"10 mM, 10 mM as filed; unlikely as a test dose",-48.74%
COc1ccc2c(c1)OC1(CCN(Cc3ccccc3C)CC1)CC2=O,Percent Effect,"30.3 µM, […]",99.25%
same,Percent Effect,"10 mM, 10 mM as filed; unlikely as a test dose",-45.93%
Cc1ccc(-c2cc(C(F)(F)F)nc(N3CCOCC3)n2)s1,Percent Effect,"30 µM, 30.03 µM",-24.17%
COc1ccc(NC(=O)c2cnc(N(C)C3CCCCC3)nc2N)cc1,Percent Effect,"30.3 µM, […]",61%
CCCNC(=O)c1cc2c(c3ccccc3n2C)n1C(=O)N(C)C,Percent Effect,"30.3 µM, […]",27.2%
Cc1noc([C@@H]2CC[C@@H]3[C@@H](CCN3c3nnc(C)s3)O2)n1.O=C(O)C(F)(F)F,Percent Effect,"30.3 µM, […]",-92.4%
O=C(O)C(F)(F)F.O=C(O)C(F)(F)F.c1cnc(N2CCC3(CCN(CC4CC4)CC3)CC2)nc1,Percent Effect,"30.3 µM, […]",8.512%
CC1=N[C@@]2(CC[C@@H]3CN(Cc4ccccc4)C[C@@H]32)C(=O)N1CC1CC1.O=C(O)C(F)(F)F,Percent Effect,"30.3 µM, […]",-40.35%
CN(Cc1cccnc1)[C@@H]1CN(C(=O)NC2CC2)[C@@H]2CCCO[C@H]12.O=C(O)C(F)(F)F.O=C(O)C(F)(F)F,Percent Effect,"30.3 µM, […]",-11.25%
CNCCNc1ccc(-c2nc(-c3cccc(OC)c3OC)no2)cn1,Percent Effect,"30 µM, 30.03 µM",17.24%
CC(C)c1nnc2n1CC(CNC/C=C/c1ccccc1)CC2 (stereo not given),Percent Effect,"30 µM, 30.03 µM",7.913%
COc1cc(N2CCC3(CCCN(Cc4ccccn4)C3)C2)ncn1.O=C(O)C(F)(F)F (stereo not given),Percent Effect,"30.3 µM, […]",-81.3%
CCN1C[C@@H]2[C@@H](OC)CCN(S(=O)(=O)c3ccccc3F)[C@@H]2C1.O=C(O)C(F)(F)F,Percent Effect,"30 µM, 30.03 µM",30.94%
Cc1cccc(S(=O)(=O)N2CC[C@H]3CO[C@H](CN(C)C)[C@H]3C2)c1.O=C(O)C(F)(F)F,Percent Effect,"30 µM, 30.03 µM",25.11%
Cc1noc(CNC(=O)NCCOc2ccc(Cl)cc2)n1,Percent Effect,"30 µM, 30.03 µM",-8.016%
CC(C)NC1CCc2[nH]c(=O)ccc2C1.O=C(O)C(F)(F)F (stereo not given),Percent Effect,"30.3 µM, […]",-14.11%
CN(C)C1COC2(CCN(Cc3nccs3)CC2)C1.O=C(O)C(F)(F)F.O=C(O)C(F)(F)F (stereo not given),Percent Effect,"30.3 µM, […]",-5.42%
Cc1n[nH]cc1CNC1(Cc2ccc(Br)cc2)CCCCC1,Percent Effect,"30.3 µM, […]",80.83%
CC(C)Nc1cc(-c2c[nH]nc2C2CCN(C(=O)C3CCC3)C2)ccn1 (stereo not given),Percent Effect,"30.3 µM, […]",100.4%
C1CC(N2C[C@@H]3COC[C@]3(COCC3CCOCC3)C2)C1.O=C(O)C(F)(F)F,Percent Effect,"30.3 µM, […]",-71.78%
CC1c2ncc(Cn3cncn3)n2CCN1C(=O)c1ccsc1 (stereo not given),Percent Effect,"30.3 µM, […]",-6.898%
CNc1ncc(-c2ccc(NC(=O)[C@@H]3CCCCN3)cc2)cn1,Percent Effect,"30.3 µM, […]",7.595%
c1nc(N2CCc3[nH]cnc3C2)c2cc[nH]c2n1,Percent Effect,"30 µM, 30.03 µM",75.2%
CSc1ccc(-c2nc(CN3CCNCC3C)c(C)o2)cc1 (stereo not given),Percent Effect,"30.3 µM, […]",65.66%
O=C(CC1CC1)NCc1cn2c(n1)CN(CC1CC1)CC2.O=C(O)C(F)(F)F,Percent Effect,"30 µM, 30.03 µM",14.47%
O=C(c1ccc[nH]1)N1CCCC(c2cc(C(F)(F)F)[nH]n2)C1 (stereo not given),Percent Effect,"30 µM, 30.03 µM",38.21%
O=C(NCC1OCCc2cn(CC3CCOCC3)nc21)c1ccsc1.O=C(O)C(F)(F)F (stereo not given),Percent Effect,"30 µM, 30.03 µM",-82.86%
Cn1nc(C2CNCCO2)cc1CCOc1ccc(C(F)(F)F)cc1 (stereo not given),Percent Effect,"30.3 µM, […]",20.05%
COCCNC(=O)c1cc2c(s1)CCN2C(=O)c1ccccc1,Percent Effect,"30 µM, 30.03 µM",61.44%
Cc1nc(NC(=O)C2CCCN(C(N)=O)C2)sc1-c1ccccc1 (stereo not given),Percent Effect,"30 µM, 30.03 µM",57.12%
FC(F)(F)Oc1ccc(-c2c[nH]c([C@@H]3COCCN3)n2)cc1,Percent Effect,"30 µM, 30.03 µM",62.77%
CNC(=O)C1CCN(Cc2nc(-c3ccc(SC)cc3)oc2C)C1 (stereo not given),Percent Effect,"30 µM, 30.03 µM",5.239%
CN1CCN([C@@H]2CCN(CC3=Cc4cc(Cl)ccc4OC3)C[C@H]2O)CC1,Percent Effect,"30.3 µM, […]",22.23%
O=C(c1cc2ccccc2[nH]1)N1CCC(Nc2cccnn2)CC1,Percent Effect,"30.3 µM, […]",-25.8%
O=C(O)C(F)(F)F.O=C(c1cscn1)N1CCc2c(COCC3CC3)cncc2C1,Percent Effect,"30.3 µM, […]",-26.29%
CN(Cc1ccccn1)C1COC2(CCN(Cc3cccnc3)CC2)C1 (stereo not given),Percent Effect,"30 µM, 30.03 µM",-2.463%
Fc1ccc(CN2CCC3(CCCN(c4nncs4)C3)C2)cc1.O=C(O)C(F)(F)F (stereo not given),Percent Effect,"30.3 µM, […]",-195.3%
Cc1cnc2c(c1NCc1ccc3c(c1)OCO3)c(=O)n(C)c(=O)n2C,Percent Effect,"30 µM, 30.03 µM",-27.04%
CN(CCO)CC1COCCN1C(=O)CCC1CCCC1.O=CO (stereo not given),Percent Effect,"30 µM, 30.03 µM",-33.47%
COc1cccc(S(=O)(=O)Cc2noc(CC(C)C)n2)c1,Percent Effect,"30.3 µM, […]",1.682%
